From ChEMBL document CHEMBL2218924, “A broad activity screen in support of a chemogenomic map for kinase signalling research and drug discovery” (Biochem J, 2013)

Tests used:
[1] = molecular target: Tyrosine-protein kinase SYK (Homo sapiens) (UniProt P43405); conditions: at 10 µM
[2] = molecular target: T1, Mitogen-activated protein kinase kinase kinase 7 (Homo sapiens) (UniProt O43318); conditions: at 1 µM
T1 sequence (whole entry): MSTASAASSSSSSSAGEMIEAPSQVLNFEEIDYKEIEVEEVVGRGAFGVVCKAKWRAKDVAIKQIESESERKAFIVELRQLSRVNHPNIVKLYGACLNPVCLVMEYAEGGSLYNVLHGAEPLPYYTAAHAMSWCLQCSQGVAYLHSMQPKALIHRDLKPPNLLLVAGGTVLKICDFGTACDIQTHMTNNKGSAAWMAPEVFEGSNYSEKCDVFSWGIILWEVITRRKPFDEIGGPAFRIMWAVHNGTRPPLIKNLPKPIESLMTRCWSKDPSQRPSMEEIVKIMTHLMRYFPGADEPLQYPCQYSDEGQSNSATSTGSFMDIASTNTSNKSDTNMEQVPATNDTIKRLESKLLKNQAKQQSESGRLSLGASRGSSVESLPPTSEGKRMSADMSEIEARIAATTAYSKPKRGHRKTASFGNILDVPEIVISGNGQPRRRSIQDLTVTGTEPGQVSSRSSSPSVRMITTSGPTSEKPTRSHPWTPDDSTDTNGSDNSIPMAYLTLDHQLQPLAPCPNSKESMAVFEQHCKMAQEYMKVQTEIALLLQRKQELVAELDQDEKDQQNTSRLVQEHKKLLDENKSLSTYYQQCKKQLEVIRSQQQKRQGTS

[3] = molecular target: T1, Mitogen-activated protein kinase kinase kinase 7 (Homo sapiens); conditions: at 10 µM
[4] = molecular target: T2, Serine/threonine-protein kinase TAO1 (Homo sapiens) (UniProt Q7L7X3); conditions: at 10 µM
T2 sequence (whole entry): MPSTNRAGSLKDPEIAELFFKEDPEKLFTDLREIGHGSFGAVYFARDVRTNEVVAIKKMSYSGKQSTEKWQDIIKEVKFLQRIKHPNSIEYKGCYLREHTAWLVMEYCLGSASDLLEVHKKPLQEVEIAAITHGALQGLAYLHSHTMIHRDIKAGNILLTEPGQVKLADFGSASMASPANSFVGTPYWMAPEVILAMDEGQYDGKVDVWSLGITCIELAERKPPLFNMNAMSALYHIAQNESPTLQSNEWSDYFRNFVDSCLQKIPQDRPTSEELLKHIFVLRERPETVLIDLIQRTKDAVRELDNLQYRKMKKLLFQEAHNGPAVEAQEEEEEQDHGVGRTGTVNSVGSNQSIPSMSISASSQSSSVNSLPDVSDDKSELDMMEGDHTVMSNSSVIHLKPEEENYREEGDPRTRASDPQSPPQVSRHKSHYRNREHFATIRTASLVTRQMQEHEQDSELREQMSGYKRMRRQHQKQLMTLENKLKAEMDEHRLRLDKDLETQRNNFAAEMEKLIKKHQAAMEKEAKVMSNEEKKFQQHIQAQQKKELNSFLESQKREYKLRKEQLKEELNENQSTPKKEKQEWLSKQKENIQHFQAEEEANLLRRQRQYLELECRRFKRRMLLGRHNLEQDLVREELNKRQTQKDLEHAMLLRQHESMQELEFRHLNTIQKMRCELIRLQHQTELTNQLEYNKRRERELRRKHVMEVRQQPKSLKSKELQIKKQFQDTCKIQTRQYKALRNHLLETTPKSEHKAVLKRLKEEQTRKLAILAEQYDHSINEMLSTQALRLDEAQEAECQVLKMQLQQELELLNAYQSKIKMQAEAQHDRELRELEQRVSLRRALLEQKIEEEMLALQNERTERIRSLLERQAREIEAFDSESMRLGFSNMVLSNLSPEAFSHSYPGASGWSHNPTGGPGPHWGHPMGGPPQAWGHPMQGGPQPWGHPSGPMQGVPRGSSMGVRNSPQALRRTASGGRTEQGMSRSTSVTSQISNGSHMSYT

[5] = molecular target: T3, Serine/threonine-protein kinase TBK1 (Homo sapiens) (UniProt Q9UHD2); conditions: at 1 µM
T3 sequence (whole entry): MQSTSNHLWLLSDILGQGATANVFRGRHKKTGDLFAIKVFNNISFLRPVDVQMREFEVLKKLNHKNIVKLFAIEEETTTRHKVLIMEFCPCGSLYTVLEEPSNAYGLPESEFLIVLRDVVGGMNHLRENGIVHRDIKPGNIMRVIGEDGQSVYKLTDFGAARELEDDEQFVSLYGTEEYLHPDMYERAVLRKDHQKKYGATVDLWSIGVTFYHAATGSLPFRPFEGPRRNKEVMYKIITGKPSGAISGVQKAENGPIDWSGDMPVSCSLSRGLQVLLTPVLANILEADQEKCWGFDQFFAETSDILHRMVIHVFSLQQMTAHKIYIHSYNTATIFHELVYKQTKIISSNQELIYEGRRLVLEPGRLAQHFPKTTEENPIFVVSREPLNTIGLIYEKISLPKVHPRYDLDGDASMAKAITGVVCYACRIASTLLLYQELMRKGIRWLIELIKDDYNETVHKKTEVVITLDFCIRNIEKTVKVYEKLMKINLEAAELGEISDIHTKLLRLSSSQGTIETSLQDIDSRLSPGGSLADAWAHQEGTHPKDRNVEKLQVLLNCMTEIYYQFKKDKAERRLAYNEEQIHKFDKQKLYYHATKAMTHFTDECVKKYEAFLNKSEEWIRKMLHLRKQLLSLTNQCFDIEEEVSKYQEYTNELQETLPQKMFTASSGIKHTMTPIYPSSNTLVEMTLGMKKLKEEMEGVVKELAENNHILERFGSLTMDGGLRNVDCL

[6] = molecular target: T3, Serine/threonine-protein kinase TBK1 (Homo sapiens); conditions: at 10 µM
[7] = molecular target: T4, Inhibitor of nuclear factor kappa-B kinase subunit beta (Homo sapiens) (UniProt O14920); conditions: at 1 µM
T4 sequence (whole entry): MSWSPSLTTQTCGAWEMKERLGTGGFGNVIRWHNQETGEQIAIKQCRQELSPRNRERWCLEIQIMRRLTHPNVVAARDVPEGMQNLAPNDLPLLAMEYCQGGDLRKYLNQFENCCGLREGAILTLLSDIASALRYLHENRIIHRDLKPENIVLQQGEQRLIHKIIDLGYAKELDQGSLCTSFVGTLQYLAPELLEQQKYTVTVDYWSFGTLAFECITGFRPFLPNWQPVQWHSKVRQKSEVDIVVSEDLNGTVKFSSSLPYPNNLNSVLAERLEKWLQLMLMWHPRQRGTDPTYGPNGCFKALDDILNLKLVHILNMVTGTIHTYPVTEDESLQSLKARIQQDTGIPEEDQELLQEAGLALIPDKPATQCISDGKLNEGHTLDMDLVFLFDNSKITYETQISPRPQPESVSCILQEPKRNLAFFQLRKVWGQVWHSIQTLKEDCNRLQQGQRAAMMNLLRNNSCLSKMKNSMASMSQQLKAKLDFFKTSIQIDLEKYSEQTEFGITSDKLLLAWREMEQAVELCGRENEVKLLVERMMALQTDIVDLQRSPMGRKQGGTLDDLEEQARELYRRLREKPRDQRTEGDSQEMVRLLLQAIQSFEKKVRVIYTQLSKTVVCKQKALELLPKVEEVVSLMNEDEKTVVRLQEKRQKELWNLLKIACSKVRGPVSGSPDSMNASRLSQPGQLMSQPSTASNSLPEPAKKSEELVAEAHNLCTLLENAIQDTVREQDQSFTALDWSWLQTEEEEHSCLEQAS

[8] = molecular target: T4, Inhibitor of nuclear factor kappa-B kinase subunit beta (Homo sapiens); conditions: at 10 µM
[9] = molecular target: T2, Serine/threonine-protein kinase TAO1 (Homo sapiens); conditions: at 1 µM
[10] = molecular target: T5, Serine/threonine-protein kinase TAO2 (Homo sapiens) (UniProt Q9UL54); conditions: at 1 µM
T5 sequence (whole entry): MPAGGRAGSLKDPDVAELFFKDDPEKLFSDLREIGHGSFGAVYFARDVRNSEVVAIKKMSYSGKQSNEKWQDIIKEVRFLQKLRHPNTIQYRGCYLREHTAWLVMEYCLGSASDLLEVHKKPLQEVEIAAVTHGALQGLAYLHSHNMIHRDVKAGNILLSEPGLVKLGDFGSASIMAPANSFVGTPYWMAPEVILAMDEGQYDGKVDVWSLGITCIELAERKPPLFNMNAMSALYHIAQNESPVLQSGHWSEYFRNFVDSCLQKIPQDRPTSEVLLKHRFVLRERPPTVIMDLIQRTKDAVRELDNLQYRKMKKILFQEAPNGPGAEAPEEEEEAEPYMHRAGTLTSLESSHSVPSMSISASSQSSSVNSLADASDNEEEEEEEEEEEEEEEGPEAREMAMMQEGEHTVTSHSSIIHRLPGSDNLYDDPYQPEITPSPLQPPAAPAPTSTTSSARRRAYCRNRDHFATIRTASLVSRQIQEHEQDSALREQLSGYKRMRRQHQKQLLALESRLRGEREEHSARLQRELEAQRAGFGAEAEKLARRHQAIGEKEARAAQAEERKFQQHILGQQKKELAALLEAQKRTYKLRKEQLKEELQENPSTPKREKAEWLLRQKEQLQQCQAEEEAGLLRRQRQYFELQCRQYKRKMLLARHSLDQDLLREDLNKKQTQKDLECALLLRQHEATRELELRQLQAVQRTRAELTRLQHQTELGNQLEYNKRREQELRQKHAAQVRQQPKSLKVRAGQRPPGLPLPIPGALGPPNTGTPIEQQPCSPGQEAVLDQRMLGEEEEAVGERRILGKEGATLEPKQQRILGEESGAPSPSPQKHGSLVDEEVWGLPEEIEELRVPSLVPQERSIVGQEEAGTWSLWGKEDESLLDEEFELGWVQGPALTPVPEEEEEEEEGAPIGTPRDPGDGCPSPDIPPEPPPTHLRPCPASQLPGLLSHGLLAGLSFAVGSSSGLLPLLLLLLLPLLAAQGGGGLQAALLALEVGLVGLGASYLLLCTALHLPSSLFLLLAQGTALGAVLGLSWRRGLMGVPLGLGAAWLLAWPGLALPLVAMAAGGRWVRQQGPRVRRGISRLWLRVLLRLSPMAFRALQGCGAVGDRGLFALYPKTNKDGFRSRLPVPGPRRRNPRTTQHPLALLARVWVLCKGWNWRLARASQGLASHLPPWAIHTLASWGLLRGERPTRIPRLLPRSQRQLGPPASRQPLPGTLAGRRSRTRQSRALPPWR

[11] = molecular target: T5, Serine/threonine-protein kinase TAO2 (Homo sapiens); conditions: at 10 µM
[12] = molecular target: T6, Serine/threonine-protein kinase TAO3 (Homo sapiens) (UniProt Q9H2K8); conditions: at 1 µM
T6 sequence (whole entry): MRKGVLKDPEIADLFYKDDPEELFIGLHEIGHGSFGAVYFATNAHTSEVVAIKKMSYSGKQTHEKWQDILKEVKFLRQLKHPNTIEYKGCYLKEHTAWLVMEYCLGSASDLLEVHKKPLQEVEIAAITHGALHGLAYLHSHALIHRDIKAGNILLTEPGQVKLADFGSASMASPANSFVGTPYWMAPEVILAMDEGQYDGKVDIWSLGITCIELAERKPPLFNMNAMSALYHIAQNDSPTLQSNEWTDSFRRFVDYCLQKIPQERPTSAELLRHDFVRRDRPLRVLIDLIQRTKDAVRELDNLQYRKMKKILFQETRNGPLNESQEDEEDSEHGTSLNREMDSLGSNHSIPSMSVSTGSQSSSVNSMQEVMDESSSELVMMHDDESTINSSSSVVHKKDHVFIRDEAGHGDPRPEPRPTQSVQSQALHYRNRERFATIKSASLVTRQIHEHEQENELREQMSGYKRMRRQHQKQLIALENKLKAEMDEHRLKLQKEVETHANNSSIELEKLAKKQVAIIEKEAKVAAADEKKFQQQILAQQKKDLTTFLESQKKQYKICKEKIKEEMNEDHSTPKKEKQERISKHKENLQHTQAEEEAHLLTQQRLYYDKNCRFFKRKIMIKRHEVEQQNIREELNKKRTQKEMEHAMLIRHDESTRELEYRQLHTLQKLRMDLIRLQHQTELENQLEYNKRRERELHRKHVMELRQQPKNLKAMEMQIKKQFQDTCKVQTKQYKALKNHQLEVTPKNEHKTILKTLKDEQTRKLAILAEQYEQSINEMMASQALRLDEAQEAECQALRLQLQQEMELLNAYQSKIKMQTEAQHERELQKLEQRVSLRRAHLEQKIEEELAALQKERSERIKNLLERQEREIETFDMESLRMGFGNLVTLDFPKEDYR

[13] = molecular target: T6, Serine/threonine-protein kinase TAO3 (Homo sapiens); conditions: at 10 µM
[14] = molecular target: T7, TGF-beta receptor type-1 (Homo sapiens) (UniProt P36897); conditions: at 1 µM
T7 sequence (whole entry): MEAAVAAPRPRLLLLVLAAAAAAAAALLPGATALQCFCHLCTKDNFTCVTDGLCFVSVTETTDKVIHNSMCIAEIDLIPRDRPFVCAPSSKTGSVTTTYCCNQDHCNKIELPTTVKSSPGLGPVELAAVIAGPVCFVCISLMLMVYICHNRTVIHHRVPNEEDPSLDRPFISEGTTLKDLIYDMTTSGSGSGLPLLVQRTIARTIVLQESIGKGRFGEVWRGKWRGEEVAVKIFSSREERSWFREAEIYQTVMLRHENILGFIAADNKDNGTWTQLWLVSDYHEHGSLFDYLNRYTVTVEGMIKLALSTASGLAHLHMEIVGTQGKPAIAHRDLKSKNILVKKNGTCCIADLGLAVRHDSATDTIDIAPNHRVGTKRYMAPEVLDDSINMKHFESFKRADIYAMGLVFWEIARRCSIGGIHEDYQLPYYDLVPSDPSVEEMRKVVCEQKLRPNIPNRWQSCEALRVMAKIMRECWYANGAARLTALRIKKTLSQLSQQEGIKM

[15] = molecular target: T7, TGF-beta receptor type-1 (Homo sapiens); conditions: at 10 µM
[16] = molecular target: Insulin receptor (Homo sapiens) (UniProt P06213); conditions: at 1 µM
Chain of Insulin receptor (Homo sapiens) (P06213 28-758 limits assumed): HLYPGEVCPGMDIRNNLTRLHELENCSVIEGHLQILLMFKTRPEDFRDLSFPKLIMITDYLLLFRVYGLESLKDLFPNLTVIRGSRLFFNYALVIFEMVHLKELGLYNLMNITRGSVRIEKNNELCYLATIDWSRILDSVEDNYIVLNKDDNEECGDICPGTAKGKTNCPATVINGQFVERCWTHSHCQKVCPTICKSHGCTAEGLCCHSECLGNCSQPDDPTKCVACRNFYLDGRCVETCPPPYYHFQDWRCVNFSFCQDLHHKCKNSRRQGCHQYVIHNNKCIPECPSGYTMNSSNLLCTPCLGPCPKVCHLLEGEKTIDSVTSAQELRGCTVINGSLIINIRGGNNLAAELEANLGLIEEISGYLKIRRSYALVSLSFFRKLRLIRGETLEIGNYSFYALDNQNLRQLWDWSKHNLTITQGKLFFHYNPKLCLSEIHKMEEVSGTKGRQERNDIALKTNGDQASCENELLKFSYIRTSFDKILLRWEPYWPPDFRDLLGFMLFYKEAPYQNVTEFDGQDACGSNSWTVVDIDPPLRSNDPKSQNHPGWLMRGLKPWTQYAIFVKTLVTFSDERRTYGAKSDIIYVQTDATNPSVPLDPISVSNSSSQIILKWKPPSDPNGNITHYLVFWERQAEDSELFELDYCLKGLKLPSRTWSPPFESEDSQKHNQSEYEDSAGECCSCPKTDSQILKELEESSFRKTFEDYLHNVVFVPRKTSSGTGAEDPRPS
Chain of Insulin receptor (Homo sapiens) (P06213 763-1382 limits assumed): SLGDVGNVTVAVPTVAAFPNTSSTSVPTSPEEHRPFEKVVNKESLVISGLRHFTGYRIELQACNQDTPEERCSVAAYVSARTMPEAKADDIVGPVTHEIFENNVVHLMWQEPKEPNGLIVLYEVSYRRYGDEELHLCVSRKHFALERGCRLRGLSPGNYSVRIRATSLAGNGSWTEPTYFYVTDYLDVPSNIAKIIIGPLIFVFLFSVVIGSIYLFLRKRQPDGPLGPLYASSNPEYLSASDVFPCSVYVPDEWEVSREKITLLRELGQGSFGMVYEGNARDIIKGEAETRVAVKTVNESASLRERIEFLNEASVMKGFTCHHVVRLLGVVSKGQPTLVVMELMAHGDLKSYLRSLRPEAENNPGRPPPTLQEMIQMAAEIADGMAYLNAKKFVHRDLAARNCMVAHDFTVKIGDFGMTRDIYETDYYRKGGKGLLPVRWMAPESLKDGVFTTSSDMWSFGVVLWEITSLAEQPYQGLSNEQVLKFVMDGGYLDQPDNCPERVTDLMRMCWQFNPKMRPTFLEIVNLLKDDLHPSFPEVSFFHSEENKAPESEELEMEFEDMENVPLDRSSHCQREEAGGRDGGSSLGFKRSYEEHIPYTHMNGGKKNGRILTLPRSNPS

Compound | residual activity [1] | residual activity [2] | residual activity [3] | residual activity [4] | residual activity [5] | residual activity [6] | residual activity [7] | residual activity [8] | residual activity [9] | residual activity [10] | residual activity [11] | residual activity [12] | residual activity [13] | residual activity [14] | residual activity [15] | residual activity [16]
COc1cc2ncc(-c3ccccc3)nc2cc1OC | 100% | 98% | 82% | 91% | 91% | 76% | 95% | 95% | – | – | – | – | – | – | – | –
N#CCCc1ccc2c(c1)-c1[nH]c3ccc([N+](=O)[O-])cc3c1CC(=O)N2 | 41% | 57% | 21% | 24% | 38% | 13% | – | – | 58% | 64% | 52% | 56% | 41% | 73% | 28% | 118%
